Sfp PPTase inh = qHTS Assay for Inhibitors of Bacillus subtilis Sfp phosphopantetheinyl transferase (PPTase) | Biochemical Sfp PPTase activity, qHTS | Potency, µM, actives largely listed as inhibitors | AID 1490, 2009 | 3.5% of 310,000 active;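 note: the enzyme is Sfp with the accession as filed and its product quenches rhodamine fluorescence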
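Sfp 15 nM + cpd, 15 min RT; start w/ rhodamine-CoA 5 uM, BHQ-2-YbbR 12.5 uM (final); 50 mM Hepes pH 7.6, 10 mM MgCl2, 0.01% NP-40, 0.01% BSA; read 525/598 nm at 0 and 30 min.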
Coupling enz = qHTS Assay for Inhibitors of Fructose-1,6-bisphosphate Aldolase from Giardia Lamblia: Coupling assay counterscreen; coupling enzyme system counterscreen, AmpLite Red fluorescence; activity change, negative = inhibition, % at 58.2 µM, hits read low; 0.67% of 290,000 active; in the data active = activity change below about -30%
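Final compound at 57.5 uM, incubated 10 min at RT with coupling enzyme reagent (glyceraldehyde-3-phosphate), then 20 min with substrate and AmpLite Red detection. Fluorescence read at 525/598 nm; tests interference with the coupling assay, not aldolase inhibition.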
Giardia kill = Small Molecules that selectively kill Giardia lamblia: qHTS | 0.15% of 340,000 active | activity change, % at 7.66 µM, hits read low | AID 540267, 2011 | Giardia lamblia trophozoite viability; in the data active = activity change below about -80%; inconclusive = between about -30% and that limit;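 note: parasites exposed to compound for two days anaerobically before the ATP read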
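Each well holds 100 Giardia trophozoites and compound. After two days (48 hrs) at 37 deg C in anaerobic conditions, ATP is quantified by luminescence.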
ELG1 DNA repair = qHTS screen for small molecules that inhibit ELG1-dependent DNA repair in human embryonic kidney (HEK293T) cells expressing luciferase-tagged ELG1; 2.3% of 330,000 active; AID 504467, 2011; HEK293T ELG1-luciferase reporter, luminescence, 16 h; DNA damage induced by 5-fluorouridine; Potency, µM (top dose mostly 46.1 µM), actives largely listed as inhibitors; note: nearly all actives have a fitted effect of over 55% in size
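DMSO vehicle served as the neutral condition. Each well held 2,000 cells given 5-fluorouridine plus compound; after 16 hr at 37 °C/5% CO2, ONE-Glo was added and luciferase measured 30 min later.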
Each line names hits and unclear results; the compound was inactive in the other large screens; ! = repeats disagree. Only some compounds are listed: those with a hit (about 5.5% of all), similar ones and a draw of the others. Unless noted, calls come from the whole dose curve; as a rule, active = well fitted curve in the direction sought with a large enough effect; inconclusive = small, poorly fitted or top-dose-only effect, or another doubt; inactive = no such curve, though single readings can be large; an effect the other way counts as inactive or inconclusive.

COCCN(C(=O)Cn1c(C(F)(F)F)nc2ccccc21)c1c(N)n(Cc2ccccc2)c(=O)[nH]c1=O	none (no result: Coupling enz)
N[C@@]1(C(=O)O)CN[C@@H](C(=O)O)C1	Sfp PPTase inh 22µM (no result: Coupling enz, Giardia kill, ELG1 DNA repair)
CCCC(=O)Nc1cc(OC)c(NC(=O)NC2CCCCC2)cc1OC	Coupling enz -45
Cc1ccc2c(C)c(C(=O)N(Cc3ccc(N(C)C)cc3)C3CCS(=O)(=O)C3)oc2c1 (stereo not given)	ELG1 DNA repair 16µM
O=S(=O)(c1ccccc1F)N1CCN(c2nc(-c3cccnc3)nc3ccccc23)CC1	ELG1 DNA repair 18µM (no result: Sfp PPTase inh, Coupling enz)
O=C(OCC(=O)N(C1CCCCC1)C1CCCCC1)c1ccc(Cl)nc1	none (no result: Sfp PPTase inh, Coupling enz)
COc1ccc(C(=O)N2N=C(c3cccc(OC)c3)CC2(O)C(F)(F)F)cc1 (stereo not given)	Sfp PPTase inh 50µM, ELG1 DNA repair inconclusive
CCN(c1ccccc1)S(=O)(=O)c1ccc(Cl)c(NC(=O)CNC(C)c2ccccc2)c1 (stereo not given)	ELG1 DNA repair 14.6µM (no result: Sfp PPTase inh, Coupling enz)
C/C(=N\Nc1ncc(Cl)cc1Cl)c1ccc2c(c1)OCO2	Sfp PPTase inh 79µM, ELG1 DNA repair inconclusive
OCC[C@H]1C[C@@H](O)[C@H](O)[C@@]2(CCCO2)O1	none (no result: Sfp PPTase inh, Coupling enz, ELG1 DNA repair)
O=C(CCc1ccc(S(=O)(=O)NC2CCCCC2)cc1)NCc1ccccn1	Sfp PPTase inh 40µM, ELG1 DNA repair inconclusive
N#CC1=C(N)Oc2cc(N)ccc2C1c1cccc(F)c1 (stereo not given)	ELG1 DNA repair 2.9µM
COc1cc(F)c(C(=O)NC(C)(C)CO)cc1OC	none (no result: Sfp PPTase inh, Coupling enz, ELG1 DNA repair)
CC(NC(=O)COC(=O)c1cc(=O)c2ccccc2o1)c1ccccc1 (stereo not given)	ELG1 DNA repair inconclusive (no result: Sfp PPTase inh, Coupling enz)
OC1(c2ccc(F)cc2)CCN(Cc2cccnc2)CC1	none
Cn1cccc1C(=O)OCC(=O)NC(=O)c1ccc(Cl)cc1	none (no result: Sfp PPTase inh, Coupling enz)
CCOC(=O)c1ccc(S(=O)(=O)Nc2cc(C(C)(C)C)no2)cc1	Sfp PPTase inh 79µM
COCCn1c(SCC(=O)N2CCCCC2)nc2c([nH]c3ccccc32)c1=O	ELG1 DNA repair 16.4µM
O=C(CN1C(=O)/C(=C2/SC(=S)N(CCS(=O)(=O)O)C2=O)c2ccccc21)Nc1cccc(C(F)(F)F)c1	none (no result: Sfp PPTase inh, Coupling enz)
COC(=O)NC(CC(C)=O)c1cccc(F)c1 (stereo not given)	none (no result: Giardia kill, ELG1 DNA repair)
CCC(CC)c1nnc(NC(=O)CS(=O)(=O)c2ccccc2)s1	Sfp PPTase inh 50µM
COc1cc(-c2nnc(CSc3nnc(Nc4ccc(C(C)C)cc4)s3)o2)cc(OC)c1OC	ELG1 DNA repair 6.5µM
CCCCCc1cc(=O)oc2c(C(CCN3CCCC(C)C3)c3ccc(OC)cc3)c(OC)cc(OC)c12 (stereo not given)	Sfp PPTase inh 25µM
CCN1CCCC1CNC(=O)c1cc2c(C)nc3ccccc3c2o1 (stereo not given)	none
COC1=C(c2ccccc2)C(=O)c2ccccc2C1=O	Coupling enz -33
COCCn1c(=O)[nH]c2cc(C(=O)NCCN3CCN(c4cccc(Cl)c4)CC3)ccc2c1=O	ELG1 DNA repair 21µM
NCCCCCCNS(=O)(=O)c1ccc2c(Cl)cccc2c1	none (no result: Giardia kill, ELG1 DNA repair)
Cc1noc(C)c1COC(=O)c1cccc(S(=O)(=O)N2c3ccccc3CC2C)c1 (stereo not given)	ELG1 DNA repair 18.4µM
COc1ccc(Sc2ccccc2CN(C)C)cc1OC	none
O=C(CN1C(=O)c2cccnc2Oc2ccc(Cl)cc21)N1CCOCC1	none (no result: Coupling enz)
CCOC(=O)c1sc(=S)n(-c2ccccc2)c1N	Sfp PPTase inh inconclusive
CN1CCO[C@H](c2ccccc2)c2ccccc2C1	none (no result: Giardia kill, ELG1 DNA repair)
COc1ccc(OCC(=O)Nc2sc3c(c2C(=O)NCC2CCCO2)CCC3)cc1 (stereo not given)	Sfp PPTase inh inconclusive, ELG1 DNA repair 16µM
COCCN1CC(C(=O)NCCc2nc(C)c(C)s2)CCC1=O (stereo not given)	none (no result: Coupling enz)
CC1CCN(C(=O)CCCl)c2ccccc21 (stereo not given)	none (no result: Sfp PPTase inh, Coupling enz, ELG1 DNA repair)
CCCCCCC1=Cc2cc(OC)c(OC)cc2C(C(C(C)=O)C(=O)OCC)O1 (stereo not given)	none (no result: Giardia kill, ELG1 DNA repair)
Cc1cc2cc(CN(Cc3ccco3)C(=S)NCC3CCCO3)c(=O)[nH]c2cc1C (stereo not given)	Sfp PPTase inh 50µM, ELG1 DNA repair inconclusive
C=CCOC1COC2C(OCC=C)COC12 (stereo not given)	none (no result: Sfp PPTase inh, Coupling enz, ELG1 DNA repair)
O=C(O)c1ccccc1NC(c1ccccc1)c1ccc2cccnc2c1O (stereo not given)	none (no result: Sfp PPTase inh, Coupling enz, ELG1 DNA repair)
CCS(=O)(=O)N1CCN=C1SCc1ccc(F)cc1	none (no result: Coupling enz)
CCc1nnc(NC(=O)CCS(=O)(=O)Cc2ccccc2)s1	none
COc1ccc(C(=O)Nc2ccc(-c3ccc(C)o3)cc2)cc1S(=O)(=O)N1CCOCC1	ELG1 DNA repair 14.6µM

From PubChem
